From PubChem BioAssay (NCATS)
Records with an inconclusive call do not appear. Where a call stands in place of a potency, no number is given. Calls of active or inactive are those of the source. The call rests on the fitted dose curve; in most records, active means well fitted cell-killing curve with a large enough effect; inconclusive means small, poorly fitted or top-dose-only effect; inactive means flat fitted curve, though single readings scatter.
Potency means the concentration at half of the fitted maximal effect.

Experiment: Cell Viability - LYMP2-010 (AID 981); further: nearly all actives have a fitted effect of over 55% in size
Conditions: LYMP2-010 lymphoblastoid cell viability, qHTS; series mostly up to 92.2 µM
Description: NIH Chemical Genomics Center [NCGC]
NIH Molecular Libraries Screening Centers Network [MLSCN]
National Institutes of Environmental Health Sciences [NIEHS]
National Toxicology Program [NTP]
We have developed a 1536-well cell-based assay for quantitative high throughput screening (qHTS) against a number of cell lines to determine in vitro cytotoxicity of small molecules. This particular assay uses a human lymphoblastoid cell line (LYMP2-010) purchased from Coriell Institute for Medical Research.
NCGC Assay Protocol Summary:
The CellTiter-Glo luminescent cell viability assay (Promega) is a homogeneous method to measure the number of viable cells in culture. The end point readout of this assay is based on quantitation of intracellular ATP, an indicator of metabolic activity, using the luciferase reaction. Luciferase catalyzes the oxidation of beetle Luciferin to oxyluciferin and light in the presence of ATP. The luminescent signal is proportional to amount of ATP present.
Using the CellTiter-Glo luminescent cell viability assay, the amount of cellular ATP was measured in the lymphoblastoid cell line with complete culture medium following compound treatment for 24 hours. The assay was performed in opaque white Kalypsys 1536-well plates. In the screen, tetraoctylammonium bromide was used as positive control. Library compounds were measured for their ability to cause acute toxicity in the cell line, as reflected by a decrease in intracellular ATP levels, in a concentration-dependent manner. […] AC50 values were determined from concentration-response data modeled with the standard Hill equation.
qHTS protocol for CellTiter Glo lymphoblastoid cellular assay
[Step] [Parameter] [Value] [Description]
1. Reagent; 5 uL; 2500 lymphoblastoid cells/well
2. Time; 5 hr; 37 C incubation
4. Controls; 23 nL; Tetraoctylammonium bromide 6.4pM to 92 uM
5. Time; 24 hr; 37 C incubation
6. Reagent; 5 uL; CellTiter Glo reagent
7. Time; 30 min; Room Temperature
8. Detection; Luminescence; Viewlux plate reader
Keywords: cell viability, cytotoxicity, lymphoblastoid cell line, luminescence, NTPHTS, NTPHTS_NCGC, NIEHS, DSSTox, MLSMR, MLSCN, NIH Roadmap, qHTS, NCGC
With `CC(C)(C)OO` the Potency was “inactive”. In the case of `CCSC(=O)Cl`, the Potency is reported as “inactive”. For `BrCCBr`, the Potency was “inactive”. With `CCOCN(C(=O)CCl)c1c(C)cccc1CC` the Potency was 50.1 µM (active). For `OCC1CO1` (stereo not given), the Potency was “inactive”. With `c1nc[nH]n1` the Potency was “inactive”. With `COC1=CC(=O)OC(CCc2ccccc2)C1` (stereo not given) the Potency was “inactive”. In the case of `COc1ccc(C=O)cc1OC`, the Potency is reported as “inactive”. With `Brc1ccccc1` the Potency was “inactive”. For `NC(=S)Nc1ccccc1`, the Potency was “inactive”. With `c1ccc2c(c1)CCCC2` the Potency was “inactive”. For `CCCSC(=O)Cl`, the Potency was “inactive”. In the case of `CCOc1ccc(N)cc1`, the Potency is reported as “inactive”. In the case of `Cc1ccc([N+](=O)[O-])cc1C`, the Potency is reported as “inactive”. In the case of `S=C=Nc1cccc2ccccc12`, the Potency is reported as “inactive”. For `Clc1cccc(C(Cl)(Cl)Cl)n1`, the Potency was “inactive”. In the case of `C1CCC2CCCCC2C1` (stereo not given), the Potency is reported as “inactive”. For `CCCC(=O)Cl`, the Potency was “inactive”. For `Nc1ccccc1Cl`, the Potency was “inactive”. In the case of `C=CC(N)=O`, the Potency is reported as “inactive”. In the case of `c1ccc(-c2ccccc2)cc1`, the Potency is reported as “inactive”. For `C=CC(C)=O`, the Potency was “inactive”. In the case of `CC(C)(c1ccccc1)c1ccc(O)cc1`, the Potency is reported as “inactive”. For `CCc1cccc(CC)c1N(COC)C(=O)CCl`, the Potency was 50.1 µM (active). For `N#CCCCl`, the Potency was “inactive”. With `Cc1cccc(C#N)c1` the Potency was “inactive”. In the case of `Cc1cccc([N+](=O)[O-])c1`, the Potency is reported as “inactive”. In the case of `CCCCOC(=O)c1ccccc1C(=O)OCCCC`, the Potency is reported as “inactive”. For `ClC(Cl)=C(c1ccc(Cl)cc1)c1ccc(Cl)cc1`, the Potency was “inactive”. With `C[C@]12CC[C@H]3[C@@H](CCC4=CC(=O)CC[C@@]43C)[C@@H]1CC[C@@H]2O` the Potency was “inactive”. In the case of `CC(=O)[O-].CC(=O)[O-].O.O.O.[Pb+2]`, the Potency is reported as “inactive”. With `O=C=NC1CCCCC1` the Potency was “inactive”. For `ClC(Cl)=C(Cl)Cl`, the Potency was “inactive”. With `CC(C)(OO)c1ccccc1` the Potency was 25.1 µM (active). With `C=CCOC(C)=O` the Potency was “inactive”. For `CCOP(=S)(OCC)SCSC(C)(C)C`, the Potency was “inactive”. With `CCOP(=S)(OCC)Oc1ccc([N+](=O)[O-])cc1` the Potency was “inactive”. For `Nc1ccc(Br)cc1`, the Potency was “inactive”. For `Cc1ccc2ccccc2c1`, the Potency was “inactive”. For `COP(=S)(OC)Oc1ccc([N+](=O)[O-])cc1`, the Potency was “inactive”.
